# Assay results published in PubChem BioAssay (NCATS).
# Results filed as inconclusive are left out. The source made the active and inactive calls. Calls follow the shape of the dose curve; as a rule, active = well fitted inhibition curve with a large enough effect; inconclusive = small, poorly fitted or top-dose-only effect; inactive = flat fitted curve, though single readings scatter.
# System: HEK293
# Experiment: Cytotoxic Profiling of Annotated Libraries Using Quantitative High-Throughput Screening (AID 1296008); also: nearly all actives have a fitted effect of over 60% in size
# Settings: Five cell lines viability, CellTiter-Glo ATP luminescence, 48-72 h; max response: active compounds read low
# Outline: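 Cells exposed to compounds for 48 or 72 hr at 37 degrees Celsius. Viability read as ATP-coupled luminescence with CellTiter-Glo after 10 min at room temperature.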
row,SMILES,outcome
1,CC(=O)OCC(=O)O[C@@H]1[C@H]2[C@@H](OC(=O)c3ccccc3)[C@@H](C)C[C@]2(O)[C@H](OC(C)=O)C2(C)[C@H]3CC(C)(C)C(=O)[C@@H]3CC1(OC(C)=O)[C@@H]2OC(C)=O (some centres undefined),inactive
2,CC1(O)CCC2C(C(=O)O)=COC(OC3OC(CO)C(O)C(O)C3OC(=O)/C=C/c3ccc(O)cc3)C21 (centres undefined),inactive
3,CC(=O)NC(CCC(=O)O)C(=O)NCCc1ccc(O)cc1 (centres undefined),inactive
4,COC(=O)C1C(c2ccc(O)cc2)C(C(=O)OC)C1c1ccc(O)cc1 (centres undefined),inactive
5,C=C(C)C(=O)O[C@H]1C[C@@](C)(OC(C)=O)[C@@]2(O)CC[C@@](C)(O)[C@H](OC(C)=O)[C@@]23OC(=O)C(COC)=C13,inactive
6,CC1(C)CC(=O)N(CCCCN2CCN(c3ncccn3)CC2)C(=O)C1,inactive
7,COc1ccc2c(c1)OC[C@]1(O)c3cc4c(cc3O[C@H]21)OCO4,inactive
8,CC(CCC1(O)OC2CC3C4CCC5CC(O[C@@H]6O[C@H](CO)[C@@H](O)[C@H](O)[C@H]6O[C@@H]6OC[C@@H](O)[C@H](O)[C@H]6O)C(O)CC5(C)C4CCC3(C)C2C1C)CO[C@@H]1O[C@H](CO)[C@@H](O)[C@H](O)[C@H]1O (some centres undefined),inactive
9,COc1cc(CCc2ccccc2)c(C(=O)O)c2c1CC(C(C)(C)O)O2 (centres undefined),inactive
10,CCCC1=CC2=C(CO1)C(=O)C(C)(OC(=O)c1c(C)cc(OC)cc1O)C(O)C2 (centres undefined),inactive
11,C[C@@H]1O[C@@H](O[C@@H]2[C@@H](O)[C@H](O[C@@H]3[C@@H](O)[C@@H](O)[C@H](O[C@H]4[C@H](OC(=O)[C@]56CCC(C)(C)C[C@H]5C5=CCC7[C@@]8(C)C[C@H](O)[C@H](O[C@@H]9O[C@@H](C)[C@H](O)[C@@H](O)[C@H]9O)[C@@](C)(CO)C8CC[C@@]7(C)[C@]5(C)C[C@H]6O)O[C@H](C)[C@H](O)[C@@H]4O)O[C@H]3C)OC[C@H]2O)[C@H](O)[C@H](O)[C@H]1O (some centres undefined),inactive
12,CCS(=O)(=O)N1CCC([C@@H](C)n2c(C)c(C(=O)NCc3c(OC)cc(C)[nH]c3=O)c3ccccc32)CC1,inactive
13,C/C=C1\[C@H](O[C@@H]2O[C@H](CO)[C@@H](O)[C@H](O)[C@H]2O)OC=C(C(=O)OC)[C@H]1CC(=O)OC,inactive
14,O=C(O[C@H]1[C@@H]2C[C@@H]3OC[C@@](O)([C@H]2[C@H](O[C@@H]2O[C@H](CO)[C@@H](O)[C@H](O)[C@H]2O)O3)[C@@H]1O)c1ccccc1,inactive
15,CC1CCC2C(C)(C)C(O)CCC2(C)C12Cc1c(O)cc3c(c1O2)C(N)=NC3 (centres undefined),inactive
16,C=CC(C)(C)O[C@@H]1O[C@H](CO[C@@H]2OC[C@](O)(CO)[C@H]2O)[C@@H](O)[C@H](O)[C@H]1O,inactive
17,CCCC(N[C@@H](C)C(=O)N1[C@H](C(=O)O)C[C@@H]2CCCC[C@@H]21)C(=O)OCC (some centres undefined),inactive
18,O=C(O)c1ccc(CCCc2ccc(OCCc3ccc(F)cc3)cc2)o1,inactive
19,Cc1[nH]cnc1C1CCN(c2nc3cccc4c3n2CCC4=O)CC1,inactive
20,C[C@@H]1O[C@@H](O[C@@H]2[C@@H](O)[C@H](O[C@@H]3[C@@H](O)[C@@H](O)[C@H](O[C@H]4[C@H](OC(=O)[C@]56CCC(C)(C)C[C@H]5C5=CCC7[C@@]8(C)C[C@H](O)[C@H](O[C@@H]9O[C@H](C(=O)O)[C@@H](O)[C@H](O)[C@H]9O)[C@@](C)(CO)C8[C@H](O)C[C@@]7(C)[C@]5(C)CC6)OC[C@H](O)[C@@H]4O)O[C@H]3C)OC[C@H]2O)[C@H](O)[C@H](O)[C@H]1O (some centres undefined),inactive

row,SMILES,outcome
1,CC1(C)CC2C(O)C3=C(CC(C)(O)C2C1)C(=O)OC3O (centres undefined),inactive
2,CC(C)=CC/C=C(/C)[C@H]1CC[C@]2(C)[C@@H]1[C@H](O)CC1[C@@]3(C)CC[C@H](O)C(C)(C)[C@@H]3[C@@H](O[C@@H]3O[C@H](CO)[C@@H](O)[C@H](O)[C@H]3O[C@@H]3O[C@@H](C)[C@H](O)[C@@H](O)[C@H]3O)C[C@]12C (some centres undefined),inactive
3,O=C(/C=C/c1ccc(O)cc1)OCC1=C[C@@H](O)[C@@H]2C=CO[C@@H](O[C@@H]3O[C@H](CO)[C@@H](O)[C@H](O)[C@H]3O)[C@H]12,inactive
4,O=C(O[C@H]1[C@@H]2C=CO[C@@H](O[C@@H]3O[C@H](CO)[C@@H](O)[C@H](O)[C@H]3O)[C@@H]2[C@@]2(CO)O[C@@H]12)c1ccc(O)c(O)c1,inactive
5,O=C(O)C[C@H]1CCC(=O)[C@@H]1C/C=C\CCOC1OC(CO)C(O)C(O)C1O (some centres undefined),inactive
6,CC(=O)OC1C(O)C(C)=C(CCC(C)CC(=O)O)C2(C)CCCC(C)(C)C12 (centres undefined),inactive
7,Cc1ncc([N+](=O)[O-])n1CC(O)CN1CCOCC1 (centres undefined),inactive
8,COc1cc2c(cc1O)C1(Cc3ccc4c(c3C1=O)OCO4)N(C)CC2 (centres undefined),inactive
9,COC(=O)[C@H](CC1C=NC=N1)NCC12CC3CC(CC(C3)C1)C2 (some centres undefined),inactive
10,CCOC(=O)c1ccc(N(C)c2csc(-c3ccccc3)n2)cc1,inactive
11,C/C1=C\C[C@H](O[C@@H]2O[C@H](CO)[C@@H](O)[C@H](O)[C@H]2O)/C(C)=C/[C@H]2OC(=O)[C@H](C)[C@@H]2CC1,inactive
12,COc1ccc(C(=O)O[C@H]2CC(C)=CC[C@@]3(C)[C@@H](OC(C)=O)C[C@@](O)(C(C)C)[C@H]23)cc1,inactive
13,CC/C=C\C[C@H]1C(=O)C=C[C@@H]1CCCCCCCC(=O)O,inactive
14,CC1CC(=O)C2=C(O1)OC1(C)CCC3C(C)(C)C=CC(=O)C3(C)C1C2 (centres undefined),inactive
15,CC1(CO)CC2C(O)C(=O)C3(CO)CC3(C)C2C1 (centres undefined),inactive
16,CCn1nnnc1NCc1ccc(C(C)C)cc1,inactive
17,CCNC(=O)CCC/C=C\C[C@@H]1[C@@H](/C=C/C(O)CCc2ccccc2)[C@@H](O)C[C@@H]1O (some centres undefined),inactive
18,CN[C@@H]1[C@@H](O)[C@@H](O[C@@H]2[C@@H](O)[C@H](O[C@H]3O[C@H](CN)[C@@H](O)[C@H](O)[C@H]3O)[C@@H](N)C[C@H]2NC(=O)[C@@H](O)CN)OC[C@]1(C)O,inactive
19,CC1(C)OC(=O)C(OCC2CC2)=C1c1ccc(S(C)(=O)=O)cc1,inactive
